# Experimental data as given in the supplement of paper PMC11417369.
# ± gives the standard deviation of the averaged measurements. Over roughly 25,000 sequences, “ln(normalized median fluorescence intensity)” has its median near 8.9; the highest 2% begin near 10. This excerpt belongs to a sample that is enriched for the highest values.
# Test system: PfAP2-LT AP2 domain (GST-tagged)
# Test: gcPBM binding intensity (ln(normalized median fluorescence intensity)); higher = stronger DNA binding
# Procedure, shortened: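 GST-tagged P. falciparum DNA-binding domains, expressed in E. coli (about 25 μg on average), were applied for 1 h to an Agilent 4 × 180k array of primer-extended double-stranded 36-bp intergenic genomic probes plus negative controls. The binding buffer was 1× PBS with 1% milk, 0.2 mg/ml BSA, 0.5% salmon testes DNA and 0.03% Triton X-100. Bound protein was detected with Alexa488 anti-GST antibody and scanned at 488 nm. Binding intensity is the highest Masliner-normalised natural-log median intensity across replicate spots of either probe orientation.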
row,Sequence,gcPBM binding intensity (ln)
1,TTAAAAAATCACAACACACACACACCCAAAAAAAAA [CACACA_site1445],9.77 ± 0.26
2,AGTACAGACATAGACACACACACACCCATAAAAAAA [CACACA_site1515],9.99 ± 0.45
3,ACATTCAATAAACGTCGTACACTTTCCTTTTTATGA [XGTACX_site3274],8.86 ± 0.52
4,CTATATAATATGAGCACACATAAGATTTGGTGTTAT [CACACA_site744],8.93 ± 0.34
5,ATATATCAAAATAATTGTACAAATTTTATATAATTT [XGTACX_site7249],8.53 ± 0.47
6,CACACGCACGGACACACACACATATAAAATCTATAT [CACACA_site6428],9.85 ± 0.57
7,ATAAAATACATATAAACACACATATAAACCGACATA [CACACA_site2477],9.28 ± 0.38
8,ATTTGGCATGGACACACACACACACCGACAGACATA [CACACA_site4491],10 ± 0.27
9,ATACAAAAAGTAAAAAGTACTTAACTAAATATATAA [XGTACX_site2335],8.74 ± 0.56
10,TTATTTAAAATTTTTATGCGTATATATATAGGAACA [CACACA_negctrl_site388],8.35 ± 0.39
11,GAGAAAAATAAATACACACACATAAATAAATACATA [CACACA_site5102],9.74 ± 0.42
12,ATGATTTATTATTATACACACAAAAAAAAAAAAGGA [CACACA_site264],8.84 ± 0.42
13,TGTTTTTTATATTACTGTACATGTTTTGGAATAATA [XGTACX_site4716],8.75 ± 0.4
14,AAAAAAAAAAAAAACACACACACACGCATACAAAAT [CACACA_site6794],10.2 ± 0.13
15,TATATACACAGACACACACACACATACACGCACATA [CACACA_site6909],10.1 ± 0.22
16,AAACTTGTAAGAAACACACACACACGCATATAAATA [CACACA_site6518],9.98 ± 0.099
17,AGTATACATATATATACACACATATATATATATATA [CACACA_site300],9.83 ± 0.34
18,AACACAGATAAATTAACACACACACCCATATATATA [CACACA_site9310],9.85 ± 0.23
19,AGGGAATAATATTAATGTACATATATGAACTTGTTT [XGTACX_site6089],8.93 ± 0.43
20,AAAAAAAAAAAAAAAACACACAATTGAATTATTAAG [CACACA_site2864],8.7 ± 0.61
21,TTTTTTTCTTGTTTTAAATAATATACTGGAAAAAAA [CACACA_negctrl_site585],7.88 ± 0.33
22,ATGATTATTTTAAAAAGTACTAATTATTATTTTTTT [XGTACX_site7242],8.34 ± 0.47

row,Sequence,gcPBM binding intensity (ln)
1,AAGGATCACCCACAAACACACATATATATATATATA [CACACA_site559],10.2 ± 0.28
2,ATATTTTGTTATGTAGATGTTGGTAGGAATTTTGGT [CACACA_negctrl_site1104],8.83 ± 0.4
3,AAACAAAAAAATTGAAATAAAATGAAGTAAATGAAC [TGCATGCA_negctrl_site129],8.9 ± 0.66
4,AAAACACAAAAAAAATGTACACATATATATATATAT [XGTACX_site8509],9.84 ± 0.12
5,ATATATGGGGCGCAGGAAAAGAGTTTTGGAAATAAA [CACACA_negctrl_site1265],8.98 ± 0.55
6,TCTCATAGGAAACACACACACACACCCACATATATA [CACACA_site1738],10.1 ± 0.11
7,TAGATACATAAACACACACACACATACATATATACA [CACACA_site9139],10.2 ± 0.23
8,AAAAAAAAAAAAAAAACACACATATATATATAATAT [CACACA_site1159],8.96 ± 0.42
9,CATACATACAGACACACACACATATTTATATTTATA [CACACA_site6172],9.9 ± 0.41
10,AAAAAAAAAAAAAAGAGTACATTTATTTATATATCT [XGTACX_site2381],8.46 ± 0.33
11,ATATAAGTATAATTATGTACTTATACTTATATAAAT [XGTACX_site5585],8.62 ± 0.41
12,CCAACATGCCCACGCACACACAAAAAAAGCATGCAT [CACACA_site4217],9.51 ± 0.4
13,ATATATATATAATTATATAAAATATATCATATGTTA [XGTACX_negctrl_site47],8.53 ± 0.42
14,AATGTACCCACACCCACACACAAACAAATATATATA [CACACA_site2751],9.74 ± 0.29
15,AATATAAATAAACACACACACATATATATATATATT [CACACA_site2906],9.79 ± 0.21
16,AAAAGTATATATTCAGTGCATAGTCTTTAAATATAA [GTGCAC_site9522],8.7 ± 0.38
17,TCATAGTAGAAACACACACACACACCCATATATATA [CACACA_site1737],10.1 ± 0.23
18,AAAAAAAAAAAAAACACACACATATCTATAATATAT [CACACA_site7481],9.35 ± 0.44
19,TTATCATTATATAGTTGTACATATTTATTTATAAAA [XGTACX_site2310],8.45 ± 0.44
20,CAGACGCACGTATTTGCACACATTGCCACGTAATTA [CACACA_site3349],9.28 ± 0.37
21,ATATATATATGTGGATGTACATATATCTCTTATTAT [XGTACX_site1748],9.05 ± 0.42
22,AAATAAAAAAAATAAAAGCAATCATAATAAAAATCT [CACACA_negctrl_site161],8.79 ± 0.46

row,Sequence,gcPBM binding intensity (ln)
1,ATATATTAATATGTGTGTACTTAACCATTCATATGT [XGTACX_site7395],9.1 ± 0.4
2,AAAATAATAATAGGCACACATATATATATATATATA [CACACA_site2058],9.99 ± 0.21
3,AATAGAATAATCCTTACACACACACGCGCACGAATA [CACACA_site6365],9.78 ± 0.31
4,ACCCTATAGGTAACTACACACCGCATATTGTTTACT [CACACA_site7436],9.15 ± 0.34
5,AAAAATAACATATAAACACACATATAGATTTATATA [CACACA_site7738],8.94 ± 0.37
6,TAAATAAAAAAACACACACACATATATATATATATA [CACACA_site2269],10.2 ± 0.36
7,ATAATTATATTTAGTGGTACTACTTTTGATAATTAG [XGTACX_site6562],8.63 ± 0.42
8,TATATATATATATATGTGCGCATTACTTTAAGAATA,9.6 ± 0.25
9,ATCTCTATGATATATACACACAAATATACAAAAAAA [CACACA_site6605],8.96 ± 0.45
10,AACAGACATAGAAACACACATACATACATACATACA [CACACA_site2479],9.53 ± 0.65
11,TATAATATTCTATATGCATGTACACCATTCTTTATT [TGCATGCA_site688],9.15 ± 0.45
12,TATATATATATATACACACACACACCCATATATATA [CACACA_site2538],10.2 ± 0.3
13,TACCAATAAATGAAGGTGCGTGCTTGCCTTTGCTAT,8.95 ± 0.31
14,ATAAGAAGAAGAAAAACACACATATGTAGATATATA [CACACA_site7469],9.01 ± 0.42
15,ACCCATAAAAAGGATACACACACACCCACCCATATA [CACACA_site8205],10.3 ± 0.29
16,GGCTAAAAGTTGCACACACACAAAAAAAAAAAAAAA [CACACA_site7531],9.37 ± 0.51
17,ACCTATTTCAAACACACACACACACCCACAAACATA [CACACA_site977],10.1 ± 0.33
18,TAATATGCATAAAATTGTACAAACTTACATATAATA [XGTACX_site2752],8.92 ± 0.45
19,TCTTTATCTTCTTATACACACATTTATTAAAAAAAA [CACACA_site445],8.55 ± 0.4
20,TATCAAAAAAAAAGTAGTACGATAATAGTTTCCCAA [XGTACX_site1812],8.73 ± 0.4
21,TAAAAGGGGATATATGAACACACAAAAAAAAAATAT [CACACA_site8940],9.04 ± 0.64
22,TGGGAAGGGTGGGAAACTTTATCAAAAACTTATTAC [GTGCAC_negctrl_site16],8.98 ± 0.24

row,Sequence,gcPBM binding intensity (ln)
1,TACACCCACCAACACACACACACACCCAAAAAAAAA [CACACA_site498],10.1 ± 0.14
2,AATTAAAATACAAATGTATGCATGTCTCATATAGAA [TGCATGCA_site822],8.78 ± 0.43
3,AACCTATCTATAGGAACAATATATATATATATAATT [CACACA_negctrl_site1707],8.98 ± 0.33
4,AACAAATTAATTCTAGTGCAGGACGTATTTGTGTAC [GTGCAC_site9907],8.88 ± 0.36
5,AGGATATGCAGACACACACACATATAGATTTATATA [CACACA_site7100],9.56 ± 0.43
6,TATAACACACAATGATGTACATTACATTATTTTTTA [XGTACX_site2076],8.79 ± 0.45
7,AAACAAAATGGTAACACACACATATATAAATATGTA [CACACA_site6994],9.38 ± 0.47
8,ATAGGTGAATACTAATATAAATTCAAGAGGGAAAAG [CACACA_negctrl_site720],8.9 ± 0.55
9,ACCATACATACATACACACACACACCCATATATATA [CACACA_site2917],10.2 ± 0.26
10,ATATATATATATATATGTACACACATCAATCATATT [XGTACX_site4005],9.96 ± 0.33
11,AAATGTACAGGACGCACACACATATTTATATTTATA [CACACA_site7689],9.53 ± 0.3
12,AATATTTTAATGCACACACACAAAAAAAAAAAAAAA [CACACA_site7374],9.18 ± 0.33
13,ACATATAATAAAAAATGTACACACATAAGAAAATTT [XGTACX_site6153],9.16 ± 0.38
14,AAAAAAAAAAAACACACACACACAAATATATAAAAA [CACACA_site1171],9.77 ± 0.31
15,TACAGATACAGATACACACACACACCGAAATAAATA [CACACA_site4865],10.2 ± 0.43
16,TAACCATACATACATACACACACACCCACATATATA [CACACA_site8951],9.95 ± 0.13
17,TTAAACTTGAAACACACACACACACCGATATAAAAA [CACACA_site4578],10.06 ± 0.085
18,ATTTGGCAGAAACACACACACACACCCACCCACATA [CACACA_site589],10.2 ± 0.35
19,TTTTAAATATGCAGATGTACATTATAATGTTTTATT [XGTACX_site2079],8.87 ± 0.47
20,TGGGAAAAAATATATGCACACCCCCCAAAAAAAAAA [CACACA_site8696],10.48 ± 0.071
21,AACAAAAAAACAAACACACACACACCCATATATATA [CACACA_site3652],10.03 ± 0.042
22,ATTTTAACCAATTATTGTACTTGGTTATTCTTTTTT [XGTACX_site7453],8.94 ± 0.45
